# D1 antagonist: Antagonist of Human D 1 Dopamine Receptor: qHTS; D(1A) dopamine receptor (Homo sapiens), P21728; HEK293 TREx D1 cells, calcium flux, dopamine EC80; active compounds read low; activity change, negative = inhibition, % at 10 µM; 360,000 compounds, 3.2% hits; in the data active means activity change below about -30%; further: on the % scale 0 is the no-effect control and ±100 the full control effect
#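 Using tetracycline-induced force-coupled D1 Hek293 cells and a calcium dye, signals were followed for 180 s after compound, then for 180 s after EC80 dopamine, to detect inhibitors.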
# D1 PAM: Potentiators of Human D1 Dopamine Receptor: qHTS; HEK293 TREx D1 cells, calcium flux, dopamine EC20 potentiation; potentiation, % at 10 µM; 360,000 compounds, 0.036% hits; in the data active means potentiation above about 30%; further: 0% is about no effect
# TRHR ag: qHTS for Small Molecule Agonists and Allosteric Enhancers of Human TRH Receptor: Primary Screen for Agonists; activation, % at 2 µM; AID 493084, 2011; 360,000 compounds, 0.18% hits; TRHR cells, calcium flux fluo-8, FDSS agonist mode; further: 0% is about no effect
# Target sequence (P34981 whole entry, looked up): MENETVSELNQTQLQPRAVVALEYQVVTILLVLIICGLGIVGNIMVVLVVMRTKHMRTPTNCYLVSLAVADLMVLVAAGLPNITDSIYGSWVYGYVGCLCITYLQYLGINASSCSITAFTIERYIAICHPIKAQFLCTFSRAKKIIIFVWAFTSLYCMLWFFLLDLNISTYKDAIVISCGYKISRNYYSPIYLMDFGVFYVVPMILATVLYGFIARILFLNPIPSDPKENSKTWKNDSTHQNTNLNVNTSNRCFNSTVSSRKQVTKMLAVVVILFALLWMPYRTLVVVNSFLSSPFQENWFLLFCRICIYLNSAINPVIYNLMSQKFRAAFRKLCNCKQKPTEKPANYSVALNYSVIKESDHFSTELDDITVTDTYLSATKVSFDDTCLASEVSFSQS
#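 In this calcium-flux screen, cells bearing human TRHR are dye-loaded with fluo-8, baselined for 10 cycles, then exposed to library compounds; positive kinetic calcium responses during the agonist phase mark hits, with TRH as control.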
# D1 agonist: Allosteric Agonists of the Human D1 Dopamine Receptor: qHTS. D(1A) dopamine receptor (Homo sapiens), P21728. HEK293 T-REx D1 cells, calcium flux, agonist mode. activation, % at 2 µM. 360,000 compounds, 1% hits. AID 504660, 2011; further: 0% is about no effect
#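 Agonism was scored from calcium flux recorded over 180 s (1 read/s) after pintool compound addition, following a 10-cycle baseline. Cells were inducible force-coupled HEK293 TREx D1, plated overnight at 30 C and loaded with no-wash calcium dye.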
# TRHR enhancer: qHTS for Small Molecule Agonists and Allosteric Enhancers of Human TRH Receptor: Primary Screen for Enhancers; Thyrotropin-releasing hormone receptor (Homo sapiens), P34981; TRHR cells, fluo-8 calcium fluorescence, EC20 TRH enhancement; enhancement, % at 2 µM; 360,000 compounds, 0.66% hits; AID 493056, 2011; in the data active means enhancement above about 30%; further: 0% is about no effect
#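 Enhancer read-out: after compound pinning and an initial kinetic agonist-mode read, an EC20 of TRH (10 nM final) was injected and fluo-8 calcium signal (Ex 480/Em 530) followed at 1 s/cycle for 100 cycles in TRHR-expressing cells.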
# * hit, by the source's call; nt = not tested or not shown. Hits are enriched below; roughly 4.7% of the tested compounds scored in any of these assays. Unless noted, no stated cut-off is given here; in the data, active means activation above about 30%; inactive means the rest.
SMILES,D1 antagonist,D1 PAM,TRHR ag,D1 agonist,TRHR enhancer
Cc1cc(C)c(OCCN2CCCC2)c(Cl)c1,-59*,4,0,5,-2
O=C(NC(=S)NCCC1=CCCCC1)c1ccc(Br)o1,-32*,-5,0,4,-8
COc1ccccc1CNC(=O)C1CCN(Cc2nc(-c3ccc(OC)c(OC)c3)oc2C)CC1,-4,-4,0,1,20
CC(=O)c1c(C)[nH]c(C(=O)COC(=O)c2nccnc2N)c1C,2,nt,0,8,9
Cc1cc(C)c2[nH]c(=O)c(CN(Cc3cccs3)C(=S)NCC3CCCO3)cc2c1 (centres undefined),-31*,-6,-1,-1,-3
Cc1ccccc1CNC(=O)Nc1ccc(Cl)cc1,-46*,-6,0,4,6
O=C1/C(=C/c2ccc(O)c(O)c2)Oc2cc(O)ccc21,12,-6,11,46*,-4
Cc1c(-c2ccc(F)cc2)nc(N)c(C#N)c1-c1cccnc1,10,5,-1,2,4
COc1ccc(OC)c(NC(=O)C(OC(=O)CNC(=O)c2ccccc2)c2ccccc2)c1 (centres undefined),1,0,-1,2,4
O=[N+]([O-])c1ccc([S+](=O)([O-])N2CCN([S+](=O)([O-])c3ccc4c(c3)OCCO4)CC2)c([N+](=O)[O-])c1,-25,3,0,0,1
CCCc1cc(=O)oc2cc(C)cc(OCC(=O)N3CCC(C(=O)O)CC3)c12,-64*,-3,0,1,2
CCn1c(CC(=O)Nc2ccccc2)nnc1SCc1nc2ccccc2c(=O)[nH]1,13,-4,0,1,12
O=C(CNC(=O)c1ccccc1)OC(Cc1ccccc1)C(=O)Nc1cc(C(F)(F)F)ccc1Cl (centres undefined),-6,-3,-3,3,-7
CCNC(=O)COC(=O)c1cc(C)nc2ccccc12,-19,16,0,2,2
O=C(O)c1ccccc1NCc1ccco1,3,8,0,3,-3
CCOc1ccc(-n2nnnc2SCC(=O)NNC(=O)c2ccco2)cc1,-38*,8,-1,2,0
CCOC(=O)Cc1csc(NC(=O)CN(C)S(=O)(=O)c2cccc3cccnc23)n1,-46*,nt,0,5,-1
Cc1cc(CNC(=O)COc2ccccc2)c2ccccc2n1,-35*,3,0,14,-5
CN(C(=O)CSc1nnc(-c2cccnc2)n1-c1ccccc1F)C1CCS(=O)(=O)C1 (centres undefined),-5,-3,0,2,2
Cc1cc(NC(=O)CCC(=O)N(Cc2ccco2)C(C(=O)NC2CCCCC2)c2cccs2)no1 (centres undefined),4,0,-1,3,-2
CCCCN(CC)CCCNC(=O)C1CCN(c2nc3ccc(CC)cc3s2)CC1,-62*,6,5,79*,-6
C/C(=N\Nc1ccc([N+](=O)[O-])cc1)c1ccc2c(c1)OCO2,-38*,-3,12,38*,-3
O=c1[nH]c2ccccc2nc1/C=C(\O)c1cccs1,-6,5,115*,279*,6
CCCc1cc(C(=O)OCC(=O)N(CCC)c2c(N)n(Cc3ccccc3)c(=O)[nH]c2=O)sc1C,61,40*,0,24,3
O=C(NN1C(=O)NC2(CCCCC2)C1=O)c1ccc(Cl)s1,-7,-8,0,1,0
SMILES,D1 antagonist,D1 PAM,TRHR ag,D1 agonist,TRHR enhancer
Cc1cccc(NC(=O)CSC2=Nc3ccccc3C3=NC(CCC(=O)NCc4ccc(F)cc4)C(=O)N23)c1 (centres undefined),-8,8,-1,0,-6
COc1ccc(CNCCCSc2nnnn2-c2ccccc2)cc1,1,-1,0,23,1
CN1CCN(C2=Cc3ccccc3Sc3cc(F)c(F)cc32)CC1,-83*,-4,0,56*,5
COCCNC(=O)c1cccc(OC2CCN(Cc3ccc(C(C)C)cc3)CC2)c1,-6,-16,0,6,-7
Cc1cccc(N2CCN(C(=O)c3cccc(N4C(=O)C5C6C=CC(C6)C5C4=O)c3)CC2C)c1 (centres undefined),-35*,-11,-1,12,11
CCNc1ccc2noc3c2c1C(=O)c1ccccc1-3,-44*,3,122*,313*,31*
O=C(CCCN1C(=O)S/C(=C\C=C\c2ccccc2)C1=O)Nc1ccc(O)cc1,-31*,0,-1,14,5
CCc1nc2nc(C)c(NS(=O)(=O)c3ccc(C(C)(C)C)cc3)c(=O)n2[nH]1,-72*,0,0,0,7
Cc1cccc(NC(=O)c2ccc(-n3c(C)nnc3C)cc2)c1,-7,0,0,1,5
N/C(=N\OC(=O)Cc1cccs1)c1ccccc1,-38*,-8,0,1,-2
Cc1ccc(C)c(N2CCN(C(=O)c3ccc4c(=O)n(CCc5ccccc5)c(=O)[nH]c4c3)CC2)c1,-30*,4,0,-1,-1
COc1ccc(N2CCN(S(=O)(=O)c3ccc4c(c3)NC(=O)CS4)CC2)cc1,-16,7,0,5,1
N#Cc1ccc(-c2ccc(OCC(=O)NCCc3ccccc3)cc2)cc1,-48*,-7,-2,36*,0
O=C(NCc1ccco1)c1ccc([N+](=O)[O-])o1,-1,6,0,5,69*
O=[N+]([O-])c1ccc(-c2ccc(/C=N/O)o2)cc1,9,0,0,2,6
CC(=O)N1CCC(N(CCN2CCOCC2)C(=S)Nc2ccc(C)cc2)CC1,-2,-2,1,1,-1
Cn1cc(C(=O)NCCc2ccc(Cl)cc2)c(=O)c2cc(S(=O)(=O)N3CCCCC3)ccc21,-6,2,0,-1,6
Cc1cccc(C(C)(C)C)c1OCCN1CCCC1,-32*,-5,0,4,-2
COC(=O)c1ccc(Oc2c(C)oc3cc(OCc4cnn(-c5ccccc5)c4)ccc3c2=O)cc1,4,2,2,4,-2
COC(=O)c1ccc(OC(=O)c2cccnc2)cc1,-1,-3,0,4,0
COc1ccccc1N=Nc1c(O)[nH]c2ccc(Br)cc12,-60*,-5,4,4,2
COc1ccccc1NS(=O)(=O)c1cc(NC(=O)c2ccc3c(c2)OCCO3)ccc1C,-6,-3,0,3,-4

# High-throughput results: PubChem BioAssay, National Center for Advancing Translational Sciences (NCATS)
